{
  "source": "PubChem BioAssay (NCATS)",
  "key": {"[1]": {"molecular_target": "Estrogen receptor (Homo sapiens) (UniProt P03372)", "sequence (P03372 whole entry, looked up)": "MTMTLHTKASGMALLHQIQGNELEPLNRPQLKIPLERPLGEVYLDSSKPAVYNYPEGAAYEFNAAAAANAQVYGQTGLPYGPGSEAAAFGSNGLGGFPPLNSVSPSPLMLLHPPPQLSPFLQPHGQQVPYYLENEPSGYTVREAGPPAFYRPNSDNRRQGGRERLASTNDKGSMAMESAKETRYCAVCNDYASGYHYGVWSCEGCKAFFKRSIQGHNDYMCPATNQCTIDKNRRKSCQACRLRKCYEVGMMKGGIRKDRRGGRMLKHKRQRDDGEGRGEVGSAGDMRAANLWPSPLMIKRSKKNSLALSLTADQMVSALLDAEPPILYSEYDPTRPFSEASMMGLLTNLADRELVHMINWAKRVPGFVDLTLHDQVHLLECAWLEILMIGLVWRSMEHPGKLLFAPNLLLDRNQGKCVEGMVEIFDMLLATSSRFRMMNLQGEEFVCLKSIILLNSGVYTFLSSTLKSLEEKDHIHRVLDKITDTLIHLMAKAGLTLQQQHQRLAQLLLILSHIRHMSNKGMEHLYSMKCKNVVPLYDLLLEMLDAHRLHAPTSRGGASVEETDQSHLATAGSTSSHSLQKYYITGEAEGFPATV", "experiment": "qHTS assay for small molecule antagonists of estrogen receptor alpha signaling (AID 588513; active = well fitted curve in the direction sought with a large enough effect in the signal ratio, with a control signal flat, not every such curve was filed as active; the % refers to the signal ratio; also: % is scaled to controls: 0 for no effect and ±100 for the full control effect)", "how_it_was_run": "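ER-alpha-UAS-bla GripTite HEK 293 cells in 2% charcoal/dextran-treated FBS medium; compounds titrated (1:2, duplicate), then stimulated with 0.5 nM 17-beta-estradiol for 18 h at 37C. CCF4 beta-lactamase fluorescence; Hill-fit IC50 and efficacy.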"}, "[2]": {"molecular_target": "Bile acid receptor (Homo sapiens) (UniProt Q96RI1)", "sequence (Q96RI1 whole entry, looked up)": "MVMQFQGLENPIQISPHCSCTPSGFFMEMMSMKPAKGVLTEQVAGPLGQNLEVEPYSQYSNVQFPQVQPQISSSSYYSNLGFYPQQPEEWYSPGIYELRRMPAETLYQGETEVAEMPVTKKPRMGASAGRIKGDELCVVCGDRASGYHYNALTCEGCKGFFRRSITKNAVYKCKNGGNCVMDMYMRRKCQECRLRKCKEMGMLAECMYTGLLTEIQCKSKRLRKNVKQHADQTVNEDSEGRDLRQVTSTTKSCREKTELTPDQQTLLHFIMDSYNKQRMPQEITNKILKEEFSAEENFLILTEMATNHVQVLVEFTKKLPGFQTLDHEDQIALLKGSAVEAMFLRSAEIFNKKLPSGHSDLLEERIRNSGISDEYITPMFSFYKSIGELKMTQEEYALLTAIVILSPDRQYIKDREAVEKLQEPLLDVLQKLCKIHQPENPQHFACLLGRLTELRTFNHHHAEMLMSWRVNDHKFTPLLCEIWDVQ", "experiment": "qHTS assay for small molecule antagonists of farnesoid X receptor signaling (AID 588526); also: % is scaled to controls: 0 for no effect and ±100 for the full control effect", "how_it_was_run": "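Antagonist mode: titrated compounds tested against chenodeoxycholic acid stimulation (normalized to 50 uM CDCA and DMSO) in GeneBLAzer HEK293T cells for 16 h. Beta-lactamase read by CCF4 fluorescence; IC50 from Hill fits.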"}, "[3]": {"molecular_target": "Glucocorticoid receptor (Homo sapiens) (UniProt P04150)", "sequence (P04150 whole entry, looked up)": "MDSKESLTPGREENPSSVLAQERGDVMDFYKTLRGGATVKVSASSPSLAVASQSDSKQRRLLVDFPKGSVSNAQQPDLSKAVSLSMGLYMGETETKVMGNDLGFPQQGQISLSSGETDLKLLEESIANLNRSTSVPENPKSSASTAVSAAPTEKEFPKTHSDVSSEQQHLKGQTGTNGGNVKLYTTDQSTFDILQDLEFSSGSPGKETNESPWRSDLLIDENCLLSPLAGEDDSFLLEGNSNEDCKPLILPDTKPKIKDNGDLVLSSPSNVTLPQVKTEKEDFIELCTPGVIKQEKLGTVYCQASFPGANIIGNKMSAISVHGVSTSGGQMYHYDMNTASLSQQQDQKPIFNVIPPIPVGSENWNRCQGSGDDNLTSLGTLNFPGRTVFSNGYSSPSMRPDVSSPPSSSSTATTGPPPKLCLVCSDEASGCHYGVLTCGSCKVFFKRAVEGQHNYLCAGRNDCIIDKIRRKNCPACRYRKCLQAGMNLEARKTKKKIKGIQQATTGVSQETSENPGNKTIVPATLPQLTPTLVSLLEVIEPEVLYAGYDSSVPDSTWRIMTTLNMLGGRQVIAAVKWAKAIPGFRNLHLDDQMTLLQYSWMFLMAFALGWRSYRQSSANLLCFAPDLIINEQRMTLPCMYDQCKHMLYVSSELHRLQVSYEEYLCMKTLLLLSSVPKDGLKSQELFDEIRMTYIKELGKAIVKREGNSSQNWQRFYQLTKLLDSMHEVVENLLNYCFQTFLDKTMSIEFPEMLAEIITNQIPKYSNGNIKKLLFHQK", "experiment": "qHTS assay for small molecule agonists of glucocorticoid receptor signaling (AID 588532; active = well fitted curve in the direction sought with a large enough effect in the signal ratio, with a control signal flat; the % refers to the signal ratio;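 also: 100% = dexamethasone at 0.1 µM and 0% = DMSO only wells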)", "settings": "HeLa MMTV-bla, beta-lactamase ratio, agonist, 18 h; stronger effect = higher value; percent of dexamethasone control, DMSO zero", "how_it_was_run": "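MMTV-bla HeLa beta-lactamase reporter cells in 1% charcoal/dextran FBS medium, compounds up to 92 uM for 18 h at 37 C, CCF4 readout; normalized to 0.1 uM dexamethasone (100%), EC50 and efficacy from Hill fits.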"}, "[4]": {"molecular_target": "DNA dC->dU-editing enzyme APOBEC-3G (Homo sapiens) (UniProt Q9HC16)", "sequence (Q9HC16 whole entry, looked up)": "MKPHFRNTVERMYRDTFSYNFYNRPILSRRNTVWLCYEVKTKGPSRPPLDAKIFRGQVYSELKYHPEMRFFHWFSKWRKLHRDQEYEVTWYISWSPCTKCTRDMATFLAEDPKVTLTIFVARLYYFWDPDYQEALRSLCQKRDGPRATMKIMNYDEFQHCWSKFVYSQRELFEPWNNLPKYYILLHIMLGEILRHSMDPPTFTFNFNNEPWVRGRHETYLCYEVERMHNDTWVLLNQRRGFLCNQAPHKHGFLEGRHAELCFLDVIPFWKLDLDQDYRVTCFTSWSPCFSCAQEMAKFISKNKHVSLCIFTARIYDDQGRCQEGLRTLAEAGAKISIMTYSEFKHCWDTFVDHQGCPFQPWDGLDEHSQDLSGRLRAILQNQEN", "experiment": "qHTS for inhibitors of Vif-A3G interactions: Validation (AID 588379; active = well fitted inhibition curve with a large enough effect; also: 0% is about no effect)", "how_it_was_run": "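HeLa cells stably expressing Vif and A3G-eYFP, 700 cells/well, incubated overnight at 37 deg C, then exposed to compound overnight at 37 deg C. Inhibition of Vif-mediated degradation read as increased yellow fluorescence (Ex 488/Em 500-530) by laser-scanning cytometry.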"}, "[5]": {"molecular_target": "Androgen receptor (Homo sapiens) (UniProt P10275)", "sequence (P10275 whole entry, looked up)": "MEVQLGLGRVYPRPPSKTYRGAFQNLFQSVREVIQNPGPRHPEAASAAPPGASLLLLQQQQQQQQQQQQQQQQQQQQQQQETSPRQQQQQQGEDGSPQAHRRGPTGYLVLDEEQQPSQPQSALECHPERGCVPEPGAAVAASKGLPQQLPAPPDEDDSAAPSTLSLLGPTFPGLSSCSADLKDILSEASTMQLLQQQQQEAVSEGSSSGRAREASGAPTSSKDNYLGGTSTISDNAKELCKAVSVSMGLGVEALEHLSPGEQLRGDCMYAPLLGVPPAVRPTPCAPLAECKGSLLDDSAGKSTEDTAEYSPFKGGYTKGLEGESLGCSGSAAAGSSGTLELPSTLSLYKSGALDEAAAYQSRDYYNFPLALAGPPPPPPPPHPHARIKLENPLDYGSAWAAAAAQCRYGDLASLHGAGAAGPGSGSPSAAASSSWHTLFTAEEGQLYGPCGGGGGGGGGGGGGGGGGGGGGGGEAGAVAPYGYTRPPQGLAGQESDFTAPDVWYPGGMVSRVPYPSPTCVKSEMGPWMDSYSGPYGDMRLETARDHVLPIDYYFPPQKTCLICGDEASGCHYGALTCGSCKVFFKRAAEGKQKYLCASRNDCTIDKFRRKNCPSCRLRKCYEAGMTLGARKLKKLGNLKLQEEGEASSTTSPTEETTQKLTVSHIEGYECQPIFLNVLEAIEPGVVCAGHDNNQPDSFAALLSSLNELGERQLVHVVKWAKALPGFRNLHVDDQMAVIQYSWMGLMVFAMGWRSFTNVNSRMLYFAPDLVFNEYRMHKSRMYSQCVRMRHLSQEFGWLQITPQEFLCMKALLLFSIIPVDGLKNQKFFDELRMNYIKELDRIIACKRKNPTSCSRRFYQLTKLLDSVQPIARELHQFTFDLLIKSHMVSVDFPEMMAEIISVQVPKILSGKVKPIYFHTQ", "experiment": "qHTS assay for small molecule agonists of androgen receptor signaling (AID 588515; active = well fitted curve in the direction sought with a large enough effect in the signal ratio, with a control signal flat; the % refers to the signal ratio; also: % is scaled to controls: 0 for no effect and ±100 for the full control effect)", "settings": "AR-UAS-bla HEK293, beta-lactamase ratio, agonist 16 h; stronger effect = higher value", "how_it_was_run": "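EC50 and efficacy came from Hill fits of titrations (up to 92 uM) normalized to 30 nM R1881 as 100% and DMSO as 0%. Compound exposure was 16 h at 37 C on AR-UAS-bla HEK293 cells, with a 405/460/530 nm CCF4 fluorescence read.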"}, "[6]": {"molecular_target": "Androgen receptor (Homo sapiens) (UniProt P10275)", "experiment": "qHTS assay for small molecule antagonists of androgen receptor signaling (AID 588516; active = well fitted curve in the direction sought with a large enough effect in the signal ratio, with a control signal flat, not every such curve was filed as active; the % refers to the signal ratio; also: % is scaled to controls: 0 for no effect and ±100 for the full control effect)", "how_it_was_run": "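AR-UAS-bla GripTite HEK 293 cells (2000/well) treated with compound titrations plus 10 nM R1881 for 16 h at 37C. Beta-lactamase read by CCF4 FRET (460/530 nm); IC50 from Hill fits, normalized to R1881 and DMSO control wells.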"}, "[7]": {"molecular_target": "Glucocorticoid receptor (Homo sapiens) (UniProt P04150)", "experiment": "qHTS assay for small molecule antagonists of glucocorticoid receptor signaling (AID 588533; active = well fitted inhibition curve with a large enough effect in the signal ratio, with a control signal flat, not every such curve was filed as active; the % refers to the signal ratio; also: % is scaled to controls: 0 for no effect and ±100 for the full control effect)", "how_it_was_run": "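Antagonist-mode qHTS: compound titrations added to GRE-bla HeLa cells, then dexamethasone 2 nM final; 18 h, 37 C. CCF4 FRET fluorescence normalized to dexamethasone and DMSO; IC50 from Hill fit.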"}, "[8]": {"experiment": "qHTS assay for small molecule antagonists of peroxisome proliferator-activated receptor delta signaling (AID 588535; active = well fitted inhibition curve with a large enough effect in the signal ratio, with a control signal flat, not every such curve was filed as active; the % refers to the signal ratio;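 as to max response: cells co-treated with a PPAR-delta agonist as stimulator during compound exposure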)", "settings": "HEK293T PPARd-UAS-bla, beta-lactamase FRET ratio, 18 h; 460 nm channel", "how_it_was_run": "(§1)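 Antagonist-mode beta-lactamase reporter (GeneBLAzer PPAR-delta-UAS-bla) in HEK293T cells, 2% charcoal/dextran FBS, 4000 cells/well. Compound titrations, 18 h at 37 C; CCF4 ratio read, IC50 and efficacy from Hill fits.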"}, "[9]": {"molecular_target": "Peroxisome proliferator-activated receptor delta (Homo sapiens) (UniProt Q03181)", "sequence (Q03181 whole entry, looked up)": "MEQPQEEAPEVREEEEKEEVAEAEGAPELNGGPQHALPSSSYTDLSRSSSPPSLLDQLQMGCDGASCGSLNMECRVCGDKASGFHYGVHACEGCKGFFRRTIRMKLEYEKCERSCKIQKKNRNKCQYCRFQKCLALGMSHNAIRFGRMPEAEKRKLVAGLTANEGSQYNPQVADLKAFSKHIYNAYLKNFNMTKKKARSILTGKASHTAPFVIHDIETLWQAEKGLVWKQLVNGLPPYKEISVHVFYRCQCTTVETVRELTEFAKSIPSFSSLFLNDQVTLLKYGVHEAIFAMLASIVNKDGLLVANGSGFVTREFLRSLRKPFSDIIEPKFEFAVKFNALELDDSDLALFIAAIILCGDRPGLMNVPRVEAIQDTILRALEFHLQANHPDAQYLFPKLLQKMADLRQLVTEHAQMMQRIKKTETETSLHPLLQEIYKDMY", "experiment": "qHTS assay for small molecule antagonists of peroxisome proliferator-activated receptor delta signaling (AID 588535)", "how_it_was_run": "as §1"}, "[10]": {"molecular_target": "Estrogen receptor (Homo sapiens) (UniProt P03372)", "experiment": "qHTS assay for small molecule agonists of estrogen receptor alpha signaling (AID 588514)", "how_it_was_run": "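ER-alpha-UAS-bla GripTite HEK293 cells, 5000/well in 2% charcoal/dextran-stripped FBS medium, treated with compound titrations 18 h at 37 C. CCF4 beta-lactamase read by fluorescence after 2 h RT; normalised to 20 nM 17-beta-estradiol (100%) and DMSO (0%), Hill fit for EC50 and efficacy.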"}},
  "note": "Several values for one entry are separate records, joined by “and”; a condition that tells them apart may be missing. Equal entries are not always repeated. Records with an inconclusive call do not appear. Activity calls are given as the source filed them. Unless noted, calls follow the shape of the full dose curve.",
  "data": [
    {"molecule": "Nc1ccc(O)cc1", "values": [
      {"measurement": "outcome", "setting": "[1]", "value": "inactive"},
      {"measurement": "outcome", "setting": "[2]", "value": "inactive"},
      {"measurement": "activation", "setting": "[3]", "value": "1.91% (inactive)"}
    ]},
    {"molecule": "O=C1NC(c2cccc([N+](=O)[O-])c2)=CCN1c1ccccc1O", "values": [
      {"measurement": "outcome", "setting": "[4]", "value": "inactive"}
    ]},
    {"molecule": "O=C(c1ccccc1)c1ccccc1", "values": [
      {"measurement": "activation", "setting": "[5]", "value": "19.2% (inactive) and -0.683% (inactive)"},
      {"measurement": "outcome", "setting": "[6]", "value": "inactive"},
      {"measurement": "outcome", "setting": "[2]", "value": "inactive"},
      {"measurement": "activation", "setting": "[3]", "value": "-1.61% (inactive) and 0.77% (inactive)"},
      {"measurement": "outcome", "setting": "[7]", "value": "inactive"},
      {"measurement": "max response", "setting": "[8]", "value": "3.99% and -25%"},
      {"measurement": "outcome", "setting": "[9]", "value": "inactive"}
    ]},
    {"molecule": "Cc1cc(C(C)(C)C)c(O)c(C(C)(C)C)c1", "values": [
      {"measurement": "outcome", "setting": "[2]", "value": "inactive"},
      {"measurement": "activation", "setting": "[3]", "value": "-5.33% (inactive) and 4.56% (inactive)"},
      {"measurement": "outcome", "setting": "[7]", "value": "inactive"},
      {"measurement": "max response", "setting": "[8]", "value": 13.8, "unit": "%"},
      {"measurement": "outcome", "setting": "[9]", "value": "inactive"}
    ]},
    {"molecule": "CCCC(=O)c1cc(O)c(O)cc1O", "values": [
      {"measurement": "outcome", "setting": "[1]", "value": "inactive"},
      {"measurement": "outcome", "setting": "[10]", "value": "inactive"},
      {"measurement": "activation", "setting": "[5]", "value": "-9.57% (inactive)"},
      {"measurement": "outcome", "setting": "[2]", "value": "inactive"},
      {"measurement": "activation", "setting": "[3]", "value": "7.26% (inactive)"},
      {"measurement": "max response", "setting": "[8]", "value": 14.6, "unit": "%"},
      {"measurement": "outcome", "setting": "[9]", "value": "inactive"}
    ]},
    {"molecule": "Cn1cnc2c(NCc3ccccc3)nc(NCCO)nc21", "values": [
      {"measurement": "outcome", "setting": "[4]", "value": "inactive"}
    ]},
    {"molecule": "O=C(Nc1ccc(Cl)cc1)Nc1ccc(Cl)c(Cl)c1", "values": [
      {"measurement": "outcome", "setting": "[10]", "value": "inactive"},
      {"measurement": "activation", "setting": "[3]", "value": "4.25% (inactive)"}
    ]},
    {"molecule": "Nc1c[n+](N2CCOCC2)no1", "values": [
      {"measurement": "outcome", "setting": "[4]", "value": "inactive"}
    ]},
    {"molecule": "CN1C(=O)c2ccccc2C1=O", "values": [
      {"measurement": "activation", "setting": "[3]", "value": "-9.8% (inactive)"},
      {"measurement": "outcome", "setting": "[7]", "value": "inactive"},
      {"measurement": "max response", "setting": "[8]", "value": -32.8, "unit": "%"},
      {"measurement": "outcome", "setting": "[9]", "value": "inactive"}
    ]},
    {"molecule": "O=C(NO)c1ccccc1", "values": [
      {"measurement": "outcome", "setting": "[2]", "value": "inactive"},
      {"measurement": "activation", "setting": "[3]", "value": "-5.9% (inactive)"},
      {"measurement": "outcome", "setting": "[7]", "value": "inactive"}
    ]},
    {"molecule": "Cc1ncc(CO)c(CO)c1O", "values": [
      {"measurement": "outcome", "setting": "[2]", "value": "inactive"},
      {"measurement": "max response", "setting": "[8]", "value": 15.2, "unit": "%"},
      {"measurement": "outcome", "setting": "[9]", "value": "inactive"}
    ]},
    {"molecule": "CCN(CC)CCOc1ccc(/C(=C(\\Cl)c2ccccc2)c2ccccc2)cc1", "values": [
      {"measurement": "activation", "setting": "[5]", "value": "-16% (inactive)"},
      {"measurement": "outcome", "setting": "[6]", "value": "inactive"},
      {"measurement": "activation", "setting": "[3]", "value": "7.97% (inactive)"},
      {"measurement": "outcome", "setting": "[7]", "value": "inactive"}
    ]},
    {"molecule": "CCCCCCCCCCCC[N+](C)(C)Cc1ccccc1", "values": [
      {"measurement": "activation", "setting": "[5]", "value": "-8.21% (inactive)"},
      {"measurement": "outcome", "setting": "[6]", "value": "inactive"},
      {"measurement": "outcome", "setting": "[2]", "value": "inactive"},
      {"measurement": "activation", "setting": "[3]", "value": "1.25% (inactive)"},
      {"measurement": "outcome", "setting": "[7]", "value": "inactive"},
      {"measurement": "max response", "setting": "[8]", "value": 29.6, "unit": "%"},
      {"measurement": "outcome", "setting": "[9]", "value": "inactive"}
    ]}
  ]
}
